Gal4-VP16 FLuc – counter-screen for ROR gamma inhibitors: Gal4-VP16 reporter. AID 2546. Drosophila S2 Gal4-VP16 UAS-luciferase, luminescence, 20 h. Potency, µM (doses to about 53.6 µM), for the others: top-dose activity, negative = inhibition, usual class: inhibitors. actives 3.5% (n = 310,000);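 further: Gal4-VP16 expression switched on by copper sulfate through the metallothionein promoter; on the % scale 0 is the no-effect control and ±100 the full control effect; nearly all actives have a fitted effect of over 50% in size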
Sfp PPTase inh – blocks B. subtilis Sfp PPTase activity; Q9F4F7; Biochemical Sfp PPTase activity, qHTS; Potency, µM, for inactives: largest response in the series, negative = inhibition, hits mostly inhibitors; actives 3.5% (n = 310,000);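 further: the enzyme is Sfp with the accession as filed and its product quenches rhodamine fluorescence; 0% = enzyme reaction without inhibitor and -100% = no enzyme wells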
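Compounds were incubated with enzyme (final 15 nM) for 15 min at room temperature before substrate addition started the reaction. Fluorescence at 525 nm excitation, 598 nm emission was recorded immediately and after 30 minutes.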
ClpP mod – qHTS Assay for Activators of ClpP | ATP-dependent Clp protease proteolytic subunit (Bacillus subtilis (strain 168)), P80244 | purified B. subtilis ClpP, FRET peptide cleavage, 20 min | Potency, µM (highest dose often 57.5 µM), for inactives: at the highest dose activity change, negative = active | actives 1.9% (n = 340,000) | AID 651965, 2013; active means well fitted falling curve with a large enough effect; inconclusive means small, poorly fitted or top-dose-only effect; inactive means no such curve, though single readings can be large or run the other way; further: the source files actives as falling curves though it sought activators and does not explain the sign; nearly all actives have a fitted effect of over 65% in size
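Purified B. subtilis ClpP, 10 microg/mL final in Tris/HCl pH8 with KCl, BSA, glycerol and Tween-20, cleaved an Abz/nitrotyrosine-quenched decapeptide. Fluorescence (ex 320, em 430) was read at 0 and 20 min at room temperature. Delta was normalized to 5.8 microM ADEP and DMSO/no-enzyme controls.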
Epigenetic reg – regulators of epigenetic silencing causing reporter derepression in mouse cells; murine LDR cells, GFP reporter derepression, 30 h; Potency, µM (titrated, usually from 53.9 µM), for the others: at the top dose GFP activation, hits mostly activators; actives 0.2% (n = 280,000); further: % of control where 0% means no effect; nearly all actives have a fitted effect of over 60% in size
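Readout is the number of GFP-expressing murine LDR cells, counted by cytometry following washing. Cells were treated with compound for 30 h at 37 C; the stably integrated CMV-GFP locus is normally silent.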
PINK1 modulator – PINK1 expression modulation; Potency, µM (top dose mostly 76.6 µM), for inactives: at the top dose activation (PINK1 increase), usual class: activators; PINK1 immunofluorescence, high-content cytometry, 24 h; actives 0.2% (n = 410,000); active means well fitted activation curve with a large enough effect; inconclusive means small, poorly fitted or top-dose-only effect; cell line not stated here; further: % of control where 0% means no effect; nearly all actives have a fitted effect of over 65% in size
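Readout is PINK1 immunofluorescence, quantified alongside mitochondrial, cell and nuclear markers by laser-scanning microplate cytometry. Cells from a stable line were exposed to compound titrations (5 concentrations) for 24 hours, with CCCP controls.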
RORgamma inh – ROR gamma (mouse) transcription inhibition. P51450. Drosophila S2 Gal4-RORgamma UAS-luciferase reporter, 20 h. Potency, µM (titrated, usually from 53.6 µM), inactives show top-dose activity change, negative = inhibition, usual class: inhibitors. actives 5.4% (n = 310,000). AID 2551; further: on the % scale 0 is the no-effect control and ±100 the full control effect; nearly all actives have a fitted effect of over 60% in size
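Luciferase reporter read in Schneider cells carrying Gal4-RORγ (mouse) and UAS-Photinus luciferase; cells given compound 1 h before 700 uM copper sulfate induction, then incubated 20 h at ambient temperature.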
An asterisk follows results filed as active; u = inconclusive; x = no result shown; [ ] = dose if it differs, or a comment. Hits are enriched below; roughly 8.1% of the tested compounds scored in any of these assays. Unless noted, the call rests on the fitted dose curve; in most records, active means well fitted curve in the direction sought with a large enough effect; inconclusive means small, poorly fitted or top-dose-only effect, or another doubt; inactive means no such curve, though single readings can be large; an effect the other way counts as inactive or inconclusive. Potency means the concentration at half of the fitted maximal effect.

SMILES	Gal4-VP16 FLuc	Sfp PPTase inh	ClpP mod	Epigenetic reg	PINK1 modulator	RORgamma inh
COC(=O)c1scc(-c2ccc(C)cc2)c1S(=O)(=O)Nc1cccc(C(F)(F)F)c1	x	x	22%	0%	1%	x
Nc1[nH]nc2ncc3cc4ccccc4nc3c12	-6%	35µM*	x	-5%	-1%	-23%
CN1CCN(C(c2ccc(C(F)(F)F)cc2)c2cc(Cl)c3cccnc3c2O)CC1 (stereo unspecified)	0.89µM*	45µM*	x	x	x	0.4µM*
O=C(O)/C=C/c1cccc(OCc2ccccc2)c1	u	10%	x	-1%	0%	-39%
O=c1[nH]c2ccc(NC(=S)Nc3ccccc3)cc2[nH]1	3%	u	x	0%	8%	-14%
Cc1ccc(NS(=O)(=O)c2cc(C(=O)O)ccc2Cl)cc1C	x	x	x	0%	x	x
Cc1cc(C)n(-c2nc3ccccc3c(=O)n2OCc2ccc(Cl)cc2)n1	u	1%	-1%	-1%	4%	10µM*
O=C(N/N=C1\CCc2ccccc21)c1ccccc1O	u	-9%	0%	-1%	0%	u
CCc1ccc2c(c1)c(N=NC1=NC(=O)CS1)c(O)n2CC	u	-24%	0%	-1%	1%	11µM*
CCn1c2ccccc2c2cc(/C=N/n3cnnc3)ccc21	u	-8%	25µM*	0%	x	-2%
Cc1ccc(/C=N/NC(=O)c2cc(-c3ccc(C)o3)[nH]n2)cc1	-4%	21%	x	x	11%	-15%
COc1ccc(CNC(=O)CCc2c(C)nc3c(c2C)c(=O)n(C)c(=O)n3C)cc1	x	x	-7%	-1%	1%	x
COc1cc2c(NC3CCN(C)CC3)nc(N3CCCN(C)CC3)nc2cc1OCCN(C)CCN(C)C	x	x	4%	x	0%	x
N#Cc1ccc(-c2csc(NNC(=O)c3ccc(Br)cc3)n2)cc1	u	13%	-3%	0%	21%	5µM*
COc1ccc(OC(=O)CSc2nnc(-c3ccc(F)cc3)o2)cc1	x	x	2%	-1%	1%	x
COc1ccc2c(c1)c(=O)oc1cc(OCC(=O)NC3CCCCC3)ccc12	-11%	-9%	8.9µM*	-2%	3%	1%
Cc1ccc(NC2Sc3ccccc3NC2=O)cc1 (stereo unspecified)	u	8.9µM*	x	2%	1%	11µM*
COc1ccc(C)cc1NC(=O)C1CCCN(c2ncnc3onc(C)c23)C1 (stereo unspecified)	x	x	-2%	0%	-1%	x
O=C(CS(=O)(=O)c1ccc(Cl)cc1)Nc1nnc(-c2cccs2)o1	u	1%	-13%	x	-1%	14µM*
COCCn1c(SCc2cccnc2)nnc1-c1ccco1	12%	20µM*	u	-1%	-1%	-5%
COc1cccc(-n2c(SCC(=O)Nc3ccc4c(c3)OCO4)nc3c([nH]c4ccccc43)c2=O)c1	x	x	u	0%	u	x
CCCC(=O)OC/C(O)=C(\C#N)c1nc2ccccc2[nH]1	u	24%	x	8%	0%	4µM*
O=C1NC(=Nc2ccc3ccccc3c2)S/C1=C/c1ccco1	u	71µM*	-1%	-1%	u	-2%
COc1ccccc1N(CC(=O)NCc1ccco1)S(=O)(=O)c1ccc(C)cc1	-1%	56µM*	x	x	1%	39%
Cc1c(C(=O)Oc2ccc(-c3cnc4ccccc4n3)cc2)cccc1[N+](=O)[O-]	0%	50µM*	-5%	-3%	2%	4%
SMILES	Gal4-VP16 FLuc	Sfp PPTase inh	ClpP mod	Epigenetic reg	PINK1 modulator	RORgamma inh
c1ccc(-c2nnc(NC3=NCCC3)o2)cc1	0%[10 µM]	-10%	0%	-1%[10.1 µM]	1%	7.1µM*
COc1ccc(CN=C2NN=C(c3ccc(Cl)cc3)CS2)cc1	-7%	-14%	x	-1%	-1%	u
O=C(CCN1CCOCC1)c1ccccc1	-4%	12%	-1%	0%	x	u
CC(=O)c1ccccc1OCCCOc1cccc2cccnc12	x	x	-5%	x	3%	x
O=C(O)COc1ccccc1/C=N/NC(=O)c1ccncc1	2%	50µM*	x	x	x	-6%
COc1cc(NC(=S)Nc2ccc(Br)cc2Cl)c(OC)cc1Cl	u	50µM*	-2%	-1%	u	u
CCCn1c(=O)[nH]c(=O)c2c1nc(-c1ccc(OC(F)F)c(OC)c1)n2CCOC	-3%	8%	25µM*	-1%	2%	-41%
CC(C)(C)OC(=O)N1CC23CC(c4ccc(F)cc4)C(CC2S1(=O)=O)O3 (stereo unspecified)	2%	23%	x	x	x	-15%
O=c1c2c3c(sc2n(CCN2CCCCC2)c(=O)n1Cc1ccco1)CCCCC3	0%	-2%	-3%	-5%	-1%[38.3 µM]	-3%
Cc1cc(N2CCN(C)CC2)ccc1NC(=O)c1c2c(nc3ccccc13)CCN(Cc1ccccc1)C2	11µM*	5%	-1%	-3%	3%	11µM*
COc1ccc(-n2c(-c3ccco3)nc3c(cnn3-c3ccccc3Cl)c2=O)cc1	x	x	-1%	-1%	3%	x
CCOc1ccc(NS(=O)(=O)c2ccc(C)c(C(=O)O)c2)cc1	x	x	x	5%	x	x
Cc1cc(C)n(-c2nc3sc4c(c3c(=O)[nH]2)CCCC4)n1	1.4µM*	26%	x	-2%	x	0.71µM*
CN(C)c1cnn(-c2ccccc2)c(=O)c1Cl	-11%	2%	-1%	0%	1%	-22%
Cc1nc2nc(CNC(=O)c3cccc(F)c3)nn2c(C)c1CCC(=O)Nc1cccc(Cl)c1	x	x	0%	7%	4%	x
S=C(NCc1cccs1)Nc1cc(Cl)cc(Cl)c1	u	11%	x	1%	u	13µM*
O=C(c1cccc(Cl)c1)n1nc(-c2cccnc2)nc1NCc1ccccc1	x	x	-4%	-1%	6%	x
O=C(Nc1ccc(NC(=O)c2cccs2)c(Cl)c1)c1ccco1	-14%	0%	x	1%	0%	-20%
Cc1[nH]c(=O)c(C#N)c2c1CSC(C)(C)C2	-8%	2%	25µM*	-1%	23%[38.3 µM]	-7%
O=C(/C=C/c1ccc(F)cc1)NC(=S)N1CCN(c2ccccn2)CC1	20µM*	-6%	x	0%	2%	2.5µM*
O=C(Nc1ccccc1)/C(=C\c1cccs1)NC(=O)c1ccccc1	u	0%	-7%	5%	6%	-56%
Cc1ccc2nc(-c3cccc(NC(=O)CSc4ccc(Cl)cc4)c3)oc2c1	x	x	5%	0%	0%	x
CCOc1cc(/C=C(\C#N)C(=O)Nc2cccc(C(=O)O)c2)cc(Br)c1OC(=O)c1ccc(OC)cc1	u	79µM*	x	x	3%	u

Source: PubChem BioAssay (National Center for Advancing Translational Sciences (NCATS))
